Assay results from PubChem BioAssay (NCI).
This is part of a sample that, as a whole, favours compounds with a hit. Of some 79,000 tested, about 15% had one in any assay. A number with no mark means an inactive call. Active and inactive are the calls of the source. Rule as the data show it: active = growth inhibition above about 70%; inactive = the rest.

assay: NCI Yeast Anticancer Drug Screen. Data for the mgt1 strain (AID 153); conditions: S. cerevisiae mgt1 mutant growth inhibition; at 3.7 µM; active compounds read high
Summary of the method: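 mgt1 yeast grown with test compound; read-out is growth inhibition versus vehicle-treated cultures.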

Structure (SMILES)	growth inhibition
Cc1cccc2c(C(O)CBr)cc(-c3ccc(Cl)cc3)nc12 (stereo not given)	-1%
CN(C)C[C@H]1CC[C@@H](CN(C)C)C1=O	20%
CC1=C(SCCO)C(=O)c2ccccc2C1=O	-3%
COC(=O)CCNc1c2ccccc2nc2cccc([N+](=O)[O-])c12	74% (active)
CC(/C=C/c1ccc2c(c1)OCO2)[N+](=O)[O-] (stereo not given)	16%
COC(=O)C1=C(C)NC(C)=C(C(=O)OCCCN2CCC(c3ccccc3)(c3ccccc3)CC2)C1c1cccc([N+](=O)[O-])c1 (stereo not given)	22%
CCOC(=O)c1cnc2c(C(F)(F)F)cccc2c1N=[N+]=[N-]	-2%
O=[N+]([O-])c1cc2no[n+]([O-])c2cc1N1CCCCC1	56%
COC(=O)c1ccc(NCC2=CC(=O)C=CC2=O)cc1O	30%
CCCCCCCCNC(=O)C1=C(C)NC(C)=C(C(=O)NCCCCCCCC)C1	0%
S=C(Nc1ccc(Cl)c(Cl)c1)SCc1ccc2c(c1)OCO2	15%
O=S(=O)(CCCl)c1ccccc1Cl	1%
Nc1ccccc1CC(O)C(=O)O (stereo not given)	-1%
CN(C)c1ccc(Sc2ccc3nc(N)nc(N)c3c2)cc1	2%
CC(C)C1=CCC2C(=C1)CCC1C(C)(C(=O)O)CCCC21C (stereo not given) (tested in a mixture with another compound)	10%
Cc1ccc(S(=O)(=O)Oc2cc(Cl)c(Cl)cc2Cl)cc1	-2%
CSC(=S)Nc1cc(C)ccn1	-27%
CC(C)c1cc(C(C)C)c(O)c(C([O-])[O-])c1.CC(C)c1cc(C(C)C)c(O)c(C([O-])[O-])c1.CC(C)c1cc(C(C)C)c(O)c(C([OH2+])[OH2+])c1.CC(C)c1cc(C(C)C)c(O)c(C([OH2+])[OH2+])c1.[Cu+2].[Cu+2].[OH3+].[OH3+]	6%
Cc1cc(I)ccc1N	5%
CC(Br)C(=O)c1ccc2cc(Br)c3ccccc3c2c1 (stereo not given)	-1%

Structure (SMILES)	growth inhibition
O=C(Nc1ccccc1)OCCc1ccc(Cl)c(Cl)c1	-4%
O=Cc1cccc2ccc3ccccc3c12	-4%
O=[N+]([O-])CC(SCc1ccccc1)c1ccc2c(c1)OCO2 (stereo not given)	3%
CC1(Cl)CC(O)C2(CC1Br)C1(C)OC1C1OC1(Br)C2(C)C (stereo not given)	-14%
Cc1cc(O)cc(O)c1N=Nc1ccc([N+](=O)[O-])cc1	15%
CCCCCCCCCCCCCC[N+](C)(CC(=O)[O-])Cc1ccccc1 (stereo not given)	26%
CC1=NN(c2cccc(Cl)c2)C(=O)C1	-44%
CC(=O)OCc1ccc(O)c(C=O)c1	-17%
Cc1ccc2ccc3cccc4ccc1c2c34	-1%
Cc1nc(-[n+]2nc(-c3ccncc3)nn2-c2ccccc2)sc1C	-5%
C(CCSC1=NCCN1)CSC1=NCCN1 (tested in a mixture with another compound)	18%
CCCCCCCCCCC(=O)Cl	-25%
COC1C=COC2(C)Oc3c(C)c(O)c4c(c3C2=O)/C(=N/C2CCC(O)OC2C)C=C(NC(=O)/C(C)=C\C(=O)C2CC2C(O)C(C)C(O)C(C)C(OC(C)=O)C1C)C4=O (stereo not given)	-4%
S=c1[nH]nc(Nc2ccc(Cl)cc2)s1	-7%
O=C1CSC(/C=C/c2ccccc2)N1c1ccc(-c2ccc(-n3c(-c4ccccc4)nc4ccccc4c3=O)cc2)cc1 (stereo not given)	-2%
O=C1C=CC(=O)N1c1ccc2c(c1)Cc1cc(NC(=O)C(F)(F)F)ccc1-2	20%
Brc1ccc(-c2cc3c(cc2C2SCCS2)OCO3)cc1	-45%
Oc1ccc2ccccc2c1C(c1ccc(Cl)cc1)c1c(O)ccc2ccccc12	-26%
C[CH2][Sn]([CH2]C)([O]C(=O)C(OC(C)=O)c1ccccc1)[O]C(=O)C(OC(C)=O)c1ccccc1 (stereo not given)	0%
Cc1ccc2ccc(O)cc2c1	-19%

same assay, conditions: S. cerevisiae mgt1 mutant growth inhibition; at 11.0 µM; active compounds read high

Structure (SMILES)	growth inhibition
Cc1cccc2c(C(O)CBr)cc(-c3ccc(Cl)cc3)nc12 (stereo not given)	98% (active)
CN(C)C[C@H]1CC[C@@H](CN(C)C)C1=O	25%
CC1=C(SCCO)C(=O)c2ccccc2C1=O	23%
COC(=O)CCNc1c2ccccc2nc2cccc([N+](=O)[O-])c12	87% (active)
CC(/C=C/c1ccc2c(c1)OCO2)[N+](=O)[O-] (stereo not given)	99% (active)
COC(=O)C1=C(C)NC(C)=C(C(=O)OCCCN2CCC(c3ccccc3)(c3ccccc3)CC2)C1c1cccc([N+](=O)[O-])c1 (stereo not given)	98% (active)
CCOC(=O)c1cnc2c(C(F)(F)F)cccc2c1N=[N+]=[N-]	1%
O=[N+]([O-])c1cc2no[n+]([O-])c2cc1N1CCCCC1	98% (active)
COC(=O)c1ccc(NCC2=CC(=O)C=CC2=O)cc1O	77% (active)
CCCCCCCCNC(=O)C1=C(C)NC(C)=C(C(=O)NCCCCCCCC)C1	1%
S=C(Nc1ccc(Cl)c(Cl)c1)SCc1ccc2c(c1)OCO2	99% (active)
O=S(=O)(CCCl)c1ccccc1Cl	41%
Nc1ccccc1CC(O)C(=O)O (stereo not given)	14%
CN(C)c1ccc(Sc2ccc3nc(N)nc(N)c3c2)cc1	-4%
CC(C)C1=CCC2C(=C1)CCC1C(C)(C(=O)O)CCCC21C (stereo not given) (tested in a mixture with another compound)	6%
Cc1ccc(S(=O)(=O)Oc2cc(Cl)c(Cl)cc2Cl)cc1	-6%
CSC(=S)Nc1cc(C)ccn1	37%
CC(C)c1cc(C(C)C)c(O)c(C([O-])[O-])c1.CC(C)c1cc(C(C)C)c(O)c(C([O-])[O-])c1.CC(C)c1cc(C(C)C)c(O)c(C([OH2+])[OH2+])c1.CC(C)c1cc(C(C)C)c(O)c(C([OH2+])[OH2+])c1.[Cu+2].[Cu+2].[OH3+].[OH3+]	18%
Cc1cc(I)ccc1N	28%
CC(Br)C(=O)c1ccc2cc(Br)c3ccccc3c2c1 (stereo not given)	-1%

Structure (SMILES)	growth inhibition
O=C(Nc1ccccc1)OCCc1ccc(Cl)c(Cl)c1	7%
O=Cc1cccc2ccc3ccccc3c12	-3%
O=[N+]([O-])CC(SCc1ccccc1)c1ccc2c(c1)OCO2 (stereo not given)	47%
CC1(Cl)CC(O)C2(CC1Br)C1(C)OC1C1OC1(Br)C2(C)C (stereo not given)	-1%
Cc1cc(O)cc(O)c1N=Nc1ccc([N+](=O)[O-])cc1	23%
CCCCCCCCCCCCCC[N+](C)(CC(=O)[O-])Cc1ccccc1 (stereo not given)	100% (active)
CC1=NN(c2cccc(Cl)c2)C(=O)C1	-40%
CC(=O)OCc1ccc(O)c(C=O)c1	-18%
Cc1ccc2ccc3cccc4ccc1c2c34	-3%
Cc1nc(-[n+]2nc(-c3ccncc3)nn2-c2ccccc2)sc1C	8%
C(CCSC1=NCCN1)CSC1=NCCN1 (tested in a mixture with another compound)	89% (active)
CCCCCCCCCCC(=O)Cl	-28%
COC1C=COC2(C)Oc3c(C)c(O)c4c(c3C2=O)/C(=N/C2CCC(O)OC2C)C=C(NC(=O)/C(C)=C\C(=O)C2CC2C(O)C(C)C(O)C(C)C(OC(C)=O)C1C)C4=O (stereo not given)	-1%
S=c1[nH]nc(Nc2ccc(Cl)cc2)s1	-2%
O=C1CSC(/C=C/c2ccccc2)N1c1ccc(-c2ccc(-n3c(-c4ccccc4)nc4ccccc4c3=O)cc2)cc1 (stereo not given)	-4%
O=C1C=CC(=O)N1c1ccc2c(c1)Cc1cc(NC(=O)C(F)(F)F)ccc1-2	31%
Brc1ccc(-c2cc3c(cc2C2SCCS2)OCO3)cc1	-36%
Oc1ccc2ccccc2c1C(c1ccc(Cl)cc1)c1c(O)ccc2ccccc12	-14%
C[CH2][Sn]([CH2]C)([O]C(=O)C(OC(C)=O)c1ccccc1)[O]C(=O)C(OC(C)=O)c1ccccc1 (stereo not given)	4%
Cc1ccc2ccc(O)cc2c1	-22%
